Rango-impB inh – inhibitors of Rango-importin beta complex formation; Rango CFP/YFP FRET sensor + importin beta, 45 min; Potency, µM (doses to about 92.2 µM), inactives show top-dose inhibition of complex formation; 0.031% of 340,000 active; AID 540263; calls by dose curve;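 also: potency is read from the fitted curve at half-maximal effect; 0% = DMSO wells and 100% = buffer wells lacking importin beta; nearly all actives have a fitted effect of over 15% in size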
Target sequence (Q14974 whole entry, looked up): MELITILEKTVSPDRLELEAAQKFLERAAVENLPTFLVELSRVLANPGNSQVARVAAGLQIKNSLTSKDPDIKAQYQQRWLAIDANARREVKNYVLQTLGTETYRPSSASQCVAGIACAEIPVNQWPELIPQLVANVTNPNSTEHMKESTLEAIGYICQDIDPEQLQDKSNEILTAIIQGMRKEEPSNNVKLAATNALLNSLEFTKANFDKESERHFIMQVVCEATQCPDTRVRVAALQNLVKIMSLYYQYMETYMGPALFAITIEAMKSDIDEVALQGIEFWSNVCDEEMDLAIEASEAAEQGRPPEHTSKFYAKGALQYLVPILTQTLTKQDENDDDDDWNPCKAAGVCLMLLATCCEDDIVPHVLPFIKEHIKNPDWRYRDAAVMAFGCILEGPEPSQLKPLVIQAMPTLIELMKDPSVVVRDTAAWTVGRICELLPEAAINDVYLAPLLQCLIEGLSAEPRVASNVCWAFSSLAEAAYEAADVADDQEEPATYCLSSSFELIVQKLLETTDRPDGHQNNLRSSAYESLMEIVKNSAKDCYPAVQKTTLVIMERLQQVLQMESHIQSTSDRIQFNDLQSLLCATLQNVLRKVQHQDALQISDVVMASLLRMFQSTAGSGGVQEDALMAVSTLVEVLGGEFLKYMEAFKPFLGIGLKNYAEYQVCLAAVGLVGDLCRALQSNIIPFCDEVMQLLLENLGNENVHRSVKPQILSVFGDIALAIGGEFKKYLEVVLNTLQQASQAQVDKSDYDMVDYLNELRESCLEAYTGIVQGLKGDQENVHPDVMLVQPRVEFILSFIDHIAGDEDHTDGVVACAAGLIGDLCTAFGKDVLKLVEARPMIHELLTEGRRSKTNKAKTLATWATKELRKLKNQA
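FRET biosensor Rango (snurportin 1 IBB between N-terminal EYFP and C-terminal Cerulean), 50 nM in PBS/1 mM DTT/0.02% Tween-20/0.1% BSA, preincubated 5 min RT with compound; 0.125 microM importin beta added, 45 min RT, CFP/YFP FRET ratio read.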
B2AR arrestin – agonists driving beta-arrestin recruitment to human beta2-adrenergic receptor. beta-arrestin recruitment to beta2AR, cell-based reporter. P07550. 0.02% of 330,000 active. Potency, µM (doses to about 46.1 µM), inactives show at the highest dose activation, actives largely listed as activators;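 also: potency is read from the fitted curve at half-maximal effect; 0% = DMSO controls and full agonism = EC100 isoproterenol or metaproterenol; nearly all actives have a fitted effect of over 65% in size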
Rango dissoc inh – prevents RanGTP from dissociating the Rango-importin beta complex; O95149+P62826; Biochemical FRET Rango-importin beta, RanGTP-induced dissociation; Potency, µM (top dose mostly 46.1 µM), for the others: at the highest dose activity change, negative = inhibition; 0.071% of 340,000 active; AID 540253; calls by dose curve; also: potency is read from the fitted curve at half-maximal effect; % of control where 0% means no effect; nearly all actives have a fitted effect of over 45% in size
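Compounds sat 5 min at room temperature with 0.1 uM Rango biosensor plus 0.25 uM importin beta, then FRET pre-read. RanGTP-RCC1 (0.6 uM Ran, 2mM GTP, 0.2 uM RCC1) added for 45 min, and the CFP/YFP post-read measured blocked complex dissociation.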
CCT chaperon mod – cytosolic chaperonin activity modulation; purified chaperonin ATPase assay, HTRF ADP detection, 30 min; 0.3% of 360,000 active; activity change, % (no concentration beside the values), hits read low; in the data active = activity change below about -30%; also: % is scaled to controls: 0 for no effect and ±100 for the full control effect
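We incubate TRiC, 40 or 20 nM final, with library compounds at 76 uM and 10 uM ATP for 30 min at 37 °C. ADP formed is detected with Transcreener HTRF reagents after 30 min at room temperature.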
MmCpn inh – inhibitors of Methanococcus maripaludis chaperonin TRiC (MmCpn); 0.031% of 330,000 active; purified Mm-Cpn ATPase, ADP Transcreener TR-FRET; Potency, µM (top dose mostly 76.9 µM), for the others: at the top dose activity, negative = inhibition, hits mostly inhibitors; also: potency is read from the fitted curve at half-maximal effect; % is scaled to controls: 0 for no effect and ±100 for the full control effect; nearly all actives have a fitted effect of over 80% in size
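Inhibition of chaperonin ATP hydrolysis is measured as reduced ADP production, detected by competitive TR-FRET in which signal falls with ADP. Final enzyme 25 nM and ATP 10 uM, reacted 30 min at 37°C.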
Numbers without * were called inactive; ? = inconclusive; / = no result shown. An excerpt weighted towards active compounds, which were near 0.43% of everything screened. Unless noted, calls follow the shape of the dose curve; as a rule, active = well fitted curve in the direction sought with a large enough effect; inconclusive = small, poorly fitted or top-dose-only effect, or another doubt; inactive = no such curve, though single readings can be large; an effect the other way counts as inactive or inconclusive.

SMILES | Rango-impB inh | B2AR arrestin | Rango dissoc inh | CCT chaperon mod | MmCpn inh
CCn1c(-c2cc(-c3cc(C)ccc3C)nc3ccccc23)n[nH]c1=S | 3.3% | -0.3% | 0.5% | -72.2* | -0.2%
CCc1cc(=O)oc2cc(OC(C)C(=O)O)c(Cl)cc12 (centres undefined) | -1.5% | 0.0% | -18.5% | -0.9 | 1.1%
COc1ccc(CC(=O)NNc2ncnc3c2cnn3-c2ccc(C)cc2)cc1 | -7.1% | -0.7% | 14.6µM* | -0.3 | -0.4%
NS(=O)(=O)c1cccc(NC(=O)c2cc(-c3cccs3)nc3ccccc23)c1 | -0.6% | 0.6% | 0.5% | 0.1 | -2.6%
Cc1ccccc1-n1nc2c(c1NC(=O)c1cc3ccccc3o1)CS(=O)(=O)C2 | -2.8% | 0.0% | 5.2% | -1.2 | -0.4%
CCOC(=O)N1CCN(C(=O)COc2ccc(S(=O)(=O)NC3CCCCC3)cc2C)CC1 | 6.6% | -1.5% | -0.3% | -0.4 | 0.9%
CCn1c(-c2cc(-c3ccc(C)c(C)c3)nc3ccccc23)n[nH]c1=S | / | -0.4% | / | / | -3.2%
Cc1cc(C(=O)N/N=C/c2cc(Br)cc(Br)c2OC(=O)c2cccc(F)c2)n[nH]1 | ? | 0.0% | 3.66µM* | -2.5 | -0.5%
O=C(CCCN1C(=O)C(c2ccccc2)Oc2cccnc21)NCc1ccccc1Cl (centres undefined) | -3.1% | 0.0% | -10.5% | 0.8 | -1.7%
CN(C)S(=O)(=O)c1cccc(NC(=O)c2cc(-c3cccs3)nc3ccccc23)c1 | -4.3% | -2.5% | 2.9% | -31.6* | ?
CC(=O)Nc1cccc(-c2cn3ccccc3n2)c1 | 5.0% | -1.1% | 9.7% | -2.4 | -2.9%
Cc1cccc(NC(=O)c2cc(C)nc3ccccc23)c1 | ? | -0.7% | -4.5% | -39.3* | 2.6%
COc1cc2ccccc2cc1C(=O)N/N=C/c1cccnc1 | 0.4% | -0.1% | -3.1% | -35.1* | -10.4%
Cc1ccc2c(c1)S(=O)(=O)c1ccc3ccccc3c1N2 | -2.0% | / | 1.0% | -36.6* | /
C[C@@H](c1ccccc1)N1C[C@H](COCc2ccccc2)Oc2cc(N3CCC[C@@H]3CO)ccc2S1(=O)=O | / | / | / | -0.9 | /
Cc1ccc(-c2cc(C(=O)Nc3ccc4c(c3)OCCO4)c3ccccc3n2)cc1 | -0.1% | 0.3% | -22.0% | -32.9* | -20.0%
Cc1cccc(CSC2=CS(=O)(=O)c3ccccc3N2)c1 | 5.6% | 0.0% | 0.5% | 0.7 | 1.6%
COc1ccc(-c2cc(C(F)(F)F)c(C#N)c(SCC(=O)Nc3ccccc3C#N)n2)cc1 | ? | -0.4% | ? | -45.3* | -5.8%
Cc1[nH]c(=O)[nH]c(=O)c1Cc1cccc2ccccc12 | 1.9% | 0.5% | 29.5% | -37.3* | 0.4%
COc1ccc(C(=O)NC(=S)Nc2nc(C)c(C(=O)N(C)C)s2)cc1 | -0.8% | -0.4% | 0.5% | -2.3 | -0.9%
Cc1cc(NC(=O)CSc2nnc(-c3ccccc3F)n2N)no1 | 3.9% | -0.2% | 0.0% | -1.7 | -0.8%
COc1ccc(NC(=O)CSc2nc(-c3ccc(C)cc3)cc(C(F)(F)F)c2C#N)cc1 | 1.9% | -0.1% | -8.6% | -1.0 | 1.3%
Cc1cccc(NC(=O)c2cc3ccccc3oc2=O)c1 | ? | -0.4% | 11.6µM* | -1.3 | -0.1%
O=C(Nc1cccc(-c2cn3ccccc3n2)c1)c1cc2ccccc2oc1=O | 5.2% | -0.2% | 6.9% | -60.7* | -3.9%
CCOC(=O)c1sc(NC(=S)NC(=O)c2ccc(OC)cc2)nc1C | 4.3% | 0.6% | 10.7% | -51.8* | -7.6%
SMILES | Rango-impB inh | B2AR arrestin | Rango dissoc inh | CCT chaperon mod | MmCpn inh
COc1ccc(CC(=O)NNc2ncnc3c2cnn3-c2ccccc2)cc1 | 0.8% | 1.2% | -11.6% | -0.2 | -0.9%
O=C(Nc1ccc2c(c1)OCO2)c1cc(-c2cccnc2)nc2ccccc12 | -0.1% | 0.2% | -5.7% | -6.5 | -0.7%
COc1ccc(C(=O)c2ncc(C(F)(F)F)cc2Cl)cc1 | -0.9% | -0.8% | 0.5% | -146.5* | 1.9%
Cc1cc(S(=O)(=O)NC2CCCCC2)ccc1OCC(=O)N1CCOCC1 | -0.9% | -0.1% | 18.4% | -67.4* | -0.6%
O=C1/C(=C/c2cccs2)Sc2ccccc21 | ? | -0.1% | 18.4µM* | 2.3 | 0.2%
O=C1Nc2ccccc2S/C1=C/c1cccs1 | ? | -0.8% | ? | -1.3 | -2.4%
COc1ccc(NC(=O)CN2CCN(c3ccc(C)cc3C)CC2)cc1 | -0.4% | -0.5% | -5.8% | -54.9* | 0.2%
